Data reported in PubChem BioAssay.
The source made the active and inactive calls. Unless noted, no rule for the calls is given here.

Tests used:
[1] = tested on: Wnt5a (protein binding on small-molecule microarray); experiment: Wnt5a binders on small-molecule microarray, primary screen, biophysical, 635/667 nm fluorescence (AID 1142); settings: 635 nm fluorescence, higher = more signal;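 also: fluorescence read at 667 nm with signal to noise per printed feature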
[2] = cell viability in Huh7 cells, primary screen, cytotoxicity control for HCV replication inhibitor project, CellTiter-Glo luminescence, basal, 48 h (AID 1143); settings: Huh7 HCV replicon, higher = more signal, called active from +8 up or from −8 down;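 also: Huh7 hepatoma cells carrying a hepatitis C replication reporter with no stimulus; test concentration not given here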
[3] = P. aeruginosa biofilm formation inhibitors, primary screen, PAO1 strain, BacTiter-Glo luminescence, LB-PBS (AID 1144); settings: 12 h, higher = more signal
[4] = CREB reporter modulators without forskolin, primary screen, cell-based, PC12, CRE-LacZ reporter, unstimulated (AID 1145); settings: no forskolin, luminescence, 4.5 h, higher = more signal, called active from +8 up or from −8 down
[5] = CREB reporter modulators under forskolin, primary screen, cell-based, PC12, CRE-LacZ reporter, forskolin-stimulated (AID 1146); settings: luminescence, 4.5 h, higher = more signal, called active from +8 up or from −8 down;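 also: PC12 cells with 6xCRE LacZ reporter stimulated by forskolin 10 µM; beta-galactosidase reporter signal reflecting CREB driven transcription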
[6] = target: Streptavidin (Streptomyces avidinii) (UniProt P22629); experiment: streptavidin binders on small-molecule microarray, primary screen, artefact control for SMM compound annotation, biophysical, 635/667 nm fluorescence (AID 1147); settings: streptavidin binding, higher = more signal;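 also: signal reflects streptavidin binding to arrayed compounds as a control protein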
[7] = small-molecule binders of probe aInhba, primary screen, biochemical, small-molecule microarray, 635/667 nm fluorescence (AID 1148); settings: higher = more signal;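 also: score merges 667nm spot fluorescence with signal-to-noise for antibody binding to printed compounds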
Torsin-1A (Homo sapiens) [8] = target: Torsin-1A (Homo sapiens) (UniProt O14656); experiment: torsin A binders from cell lysate, primary screen, small-molecule microarray, wild-type, 635/667 nm (AID 1149); settings: COS7 hTOR1A-WT lysate, 635 nm fluorescence, higher = more signal
Torsin-1A (Homo sapiens) [9] = target: Torsin-1A (Homo sapiens) (UniProt O14656); experiment: small-molecule binders of mutant TOR1A in lysate, primary screen, cell lysate, small-molecule microarray, COS7 lysate, 635/667 nm fluorescence (AID 1150); settings: COS7 hTOR1A mutant lysate, 635 nm fluorescence, higher = more signal;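 also: score pools 667 nm emission and signal to noise measuring lysate protein binding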
[10] = tested on: Sonic hedgehog protein (Shh); experiment: small-molecule binders of Shh protein, primary screen, biochemical, small-molecule microarray, 635/667 nm fluorescence (AID 1151); settings: small-molecule microarray binding, 635 nm fluorescence; higher = more signal;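 also: Shh protein binding to compounds spotted on small-molecule microarray slides; score combines spot fluorescence intensity with signal-to-noise across triplicate slides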
[11] = E. coli DRC41 culture turbidity changes, primary screen, E. coli filamentation inducer project, strain DRC41, OD650, 48 h (AID 1152);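 also: E. coli MC1000 strain DRC41 lacking acrAB efflux pump and sulA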; settings: E. coli DRC41 (acrAB sulA), higher = more signal, called active from +8 up or from −8 down
[12] = small-molecule binders of probe aLefty1, primary screen, biochemical, small-molecule microarray, 635/667 nm fluorescence (AID 1153); settings: higher = more signal;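 also: score merges spot fluorescence with signal-to-noise ratio from the scanned slide images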
[13] = PSAC antagonists in infected red cells, primary screen, cell-based, P. falciparum Indochina, OD700, 1 h (AID 1154); settings: P. falciparum Indochina infected RBC osmotic lysis, higher = more signal, called active from +8 up or from −8 down
[14] = PSAC antagonists in infected red cells, primary screen, cell-based, P. falciparum Indochina, OD700, 2 h (AID 1155);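 also: lysis reports solute entry through the parasite surface anion channel PSAC; channel blockers reduce lysis of infected cells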; settings: P. falciparum Indochina infected erythrocytes, osmotic lysis OD700; higher = more signal, called active from +8 up or from −8 down
[15] = osmotic lysis modulators in infected erythrocytes, primary screen, PSAC antagonist project, cell-based, P. falciparum Indochina, OD700, 3 h (AID 1156); settings: higher = more signal, called active from +8 up or from −8 down
[16] = PSAC antagonists in infected red cells, primary screen, cell-based, P. falciparum Indochina, OD700, 18 h (AID 1157); settings: P. falciparum Indochina infected erythrocytes, osmotic lysis OD700, 18 h; higher = more signal, called active from +8 up or from −8 down
[17] = modulators of S6 phosphorylation in cells, primary screen, cell-based, A549, cytoblot, luminescence, serum-stimulated (AID 1158); settings: A549 phospho-S6 cytoblot, 5 h, higher = more signal;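 also: serum-stimulated A549 lung adenocarcinoma cells; signal is phosphorylated S6 detected by cytoblot immunostaining with HRP secondary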
[18] = target: NADPH oxidase 2 (Homo sapiens) (UniProt P04839); experiment: NOX2-dependent H2O2 signal modulators, primary screen, NOX inhibitor project, cell-based, HEK293-NOX2, PMA-stimulated, Amplex Red fluorescence (AID 1159); settings: 45 min, higher = more signal, called active from +8 up or from −8 down; also: test concentration not given here
[19] = target: NADPH oxidase 4 (Homo sapiens) (UniProt Q9NPH5); experiment: NOX4-dependent H2O2 signal modulators, primary screen, NOX inhibitor project, cell-based, HEK293-NOX4, tetracycline-induced, Amplex Red fluorescence (AID 1160); settings: 45 min, higher = more signal, called active from +8 up or from −8 down
[20] = target: NADPH oxidase 5 (Homo sapiens) (UniProt Q96PH1); experiment: NOX5-dependent H2O2 signal modulators, primary screen, NOX inhibitor project, cell-based, HEK293-NOX5, Amplex Red fluorescence (AID 1161); settings: HEK293-NOX5, ionomycin, 45 min, higher = more signal
Chain of NADPH oxidase 5 (Homo sapiens) (Q96PH1 whole entry, looked up): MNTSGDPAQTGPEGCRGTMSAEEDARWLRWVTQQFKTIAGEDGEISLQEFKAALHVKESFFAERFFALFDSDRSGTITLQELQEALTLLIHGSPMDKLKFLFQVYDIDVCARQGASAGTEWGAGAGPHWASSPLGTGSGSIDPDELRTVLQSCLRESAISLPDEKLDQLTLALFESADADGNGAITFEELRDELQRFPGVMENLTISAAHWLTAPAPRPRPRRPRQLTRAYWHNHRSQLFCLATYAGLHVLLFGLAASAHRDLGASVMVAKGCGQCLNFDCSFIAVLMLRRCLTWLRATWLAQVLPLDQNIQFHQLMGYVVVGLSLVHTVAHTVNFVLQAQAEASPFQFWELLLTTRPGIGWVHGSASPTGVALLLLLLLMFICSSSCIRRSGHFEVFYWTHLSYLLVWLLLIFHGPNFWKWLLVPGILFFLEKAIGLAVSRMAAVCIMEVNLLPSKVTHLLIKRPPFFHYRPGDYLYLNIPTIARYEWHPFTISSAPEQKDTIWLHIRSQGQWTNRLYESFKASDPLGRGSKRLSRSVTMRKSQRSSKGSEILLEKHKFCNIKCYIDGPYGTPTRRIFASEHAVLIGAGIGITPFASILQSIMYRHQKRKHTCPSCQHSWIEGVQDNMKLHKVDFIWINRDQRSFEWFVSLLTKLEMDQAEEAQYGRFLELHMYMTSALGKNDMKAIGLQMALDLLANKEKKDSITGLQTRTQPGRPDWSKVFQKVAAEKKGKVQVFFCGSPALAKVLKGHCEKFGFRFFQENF

Chain of NADPH oxidase 4 (Homo sapiens) (Q9NPH5 whole entry, looked up): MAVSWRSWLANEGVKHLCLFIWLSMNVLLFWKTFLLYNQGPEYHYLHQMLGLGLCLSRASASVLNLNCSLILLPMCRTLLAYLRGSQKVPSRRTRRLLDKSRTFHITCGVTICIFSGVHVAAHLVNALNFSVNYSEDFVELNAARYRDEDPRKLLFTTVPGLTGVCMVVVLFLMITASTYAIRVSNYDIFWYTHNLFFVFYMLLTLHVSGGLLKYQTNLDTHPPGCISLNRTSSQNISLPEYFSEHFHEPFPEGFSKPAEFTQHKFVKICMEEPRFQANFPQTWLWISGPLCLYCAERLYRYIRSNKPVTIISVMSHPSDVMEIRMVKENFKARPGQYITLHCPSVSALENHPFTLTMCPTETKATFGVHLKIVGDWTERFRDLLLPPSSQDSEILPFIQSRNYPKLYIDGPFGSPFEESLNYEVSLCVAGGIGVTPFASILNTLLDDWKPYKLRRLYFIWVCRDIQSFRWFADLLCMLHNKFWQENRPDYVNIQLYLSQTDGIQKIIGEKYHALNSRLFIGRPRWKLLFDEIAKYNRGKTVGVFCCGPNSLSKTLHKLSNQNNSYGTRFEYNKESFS
Chain of Torsin-1A (Homo sapiens) (O14656 whole entry, looked up): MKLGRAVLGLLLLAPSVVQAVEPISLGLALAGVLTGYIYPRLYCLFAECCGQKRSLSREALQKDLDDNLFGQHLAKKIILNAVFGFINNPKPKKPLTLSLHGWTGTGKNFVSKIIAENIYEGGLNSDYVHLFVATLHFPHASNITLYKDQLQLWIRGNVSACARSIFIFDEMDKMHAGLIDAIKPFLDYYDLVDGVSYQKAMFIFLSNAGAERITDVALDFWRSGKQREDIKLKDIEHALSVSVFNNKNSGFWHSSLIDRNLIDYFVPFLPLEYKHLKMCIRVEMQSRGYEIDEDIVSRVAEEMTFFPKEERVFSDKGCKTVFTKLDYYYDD
Chain of NADPH oxidase 2 (Homo sapiens) (P04839 whole entry, looked up): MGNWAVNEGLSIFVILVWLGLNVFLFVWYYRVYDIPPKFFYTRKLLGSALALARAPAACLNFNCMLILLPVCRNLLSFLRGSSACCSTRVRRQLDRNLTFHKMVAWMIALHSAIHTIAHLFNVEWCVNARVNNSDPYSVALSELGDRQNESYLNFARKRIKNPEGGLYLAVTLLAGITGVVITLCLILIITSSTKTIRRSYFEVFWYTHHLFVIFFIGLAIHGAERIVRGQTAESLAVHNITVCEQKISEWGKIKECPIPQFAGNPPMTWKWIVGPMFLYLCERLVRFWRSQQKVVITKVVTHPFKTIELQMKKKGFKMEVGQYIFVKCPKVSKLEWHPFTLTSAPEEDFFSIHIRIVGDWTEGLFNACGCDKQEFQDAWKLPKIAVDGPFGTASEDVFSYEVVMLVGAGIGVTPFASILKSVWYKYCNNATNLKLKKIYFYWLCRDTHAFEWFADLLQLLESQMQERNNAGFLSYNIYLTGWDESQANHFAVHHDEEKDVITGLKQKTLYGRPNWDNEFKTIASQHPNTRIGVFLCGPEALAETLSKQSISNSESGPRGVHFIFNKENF
Chain of Streptavidin (Streptomyces avidinii) (P22629 whole entry, looked up): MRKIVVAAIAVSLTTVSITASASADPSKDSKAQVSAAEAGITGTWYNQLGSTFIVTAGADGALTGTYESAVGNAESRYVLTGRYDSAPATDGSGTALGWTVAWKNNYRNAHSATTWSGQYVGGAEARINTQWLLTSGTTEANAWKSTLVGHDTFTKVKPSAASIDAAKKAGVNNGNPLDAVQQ

Compound	composite z-score [1]	z-score [2]	z-score [3]	z-score [4]	z-score [5]	composite z-score [6]	composite z-score [7]	composite z-score (Torsin-1A (Homo sapiens) [8])	composite z-score (Torsin-1A (Homo sapiens) [9])	composite z-score [10]	z-score [11]	composite z-score [12]	z-score [13]	z-score [14]	z-score [15]	z-score [16]	z-score [17]	z-score [18]	z-score [19]	z-score [20]
COC(=O)[C@@]1(Cc2ccc(OC)cc2)[C@H]2c3cc(C(=O)N(C)C)n(Cc4ccc(C(F)(F)F)nc4)c3C[C@H]2CN1C(=O)c1ccccc1	0.24	0.398 (inactive)	-0.123 (inactive)	0.59 (inactive)	1.54 (inactive)	0.365	0.397	-0.0912	0.0628	-0.709	-0.346 (inactive)	0.301	0.622 (inactive)	0.315 (inactive)	-0.106 (inactive)	0.471 (inactive)	-0.154	0.152 (inactive)	-1.26 (inactive)	-1.13
CC(C)CN1C(=O)[C@@]2(c3ccc([N+](=O)[O-])cc3)CC(=O)N(C3CCCCC3)[C@@H]2c2ccc(CO)cc21	-0.409	-0.159 (inactive)	-0.927 (inactive)	-0.502 (inactive)	0.241 (inactive)	-0.471	-0.237	-1.32	-1.67	-0.939	0.511 (inactive)	-0.191	0.531 (inactive)	0.437 (inactive)	0.0909 (inactive)	0.523 (inactive)	-0.277	-0.717 (inactive)	-0.778 (inactive)	-0.209
CCOC(=O)C[C@H]1[C@H](OC(=O)c2cc3ccccc3oc2=O)[C@@H](NC(=O)CC(C)C)c2cc(OCCCO)ccc2N1C(=O)c1ccccc1	0.175	-3.29 (inactive)	1.25 (inactive)	10.4 (active)	-1.37 (inactive)	0.131	-0.0986	0.272	0.205	0.595	2.61 (inactive)	-0.0601	0.522 (inactive)	-1.18 (inactive)	0.71 (inactive)	-2.17 (inactive)	1.96	-0.403 (inactive)	0.0665 (inactive)	0.622
Cc1ccc(S[C@]2(C(=O)O)CC(=O)N(C(C)C)[C@@H]2c2ccc(CO)cc2)cc1	-0.201	-2.62 (inactive)	-2.2 (inactive)	-0.206 (inactive)	-0.244 (inactive)	-0.186	-0.147	-0.366	1.12	-0.317	1.99 (inactive)	-0.668	1.05 (inactive)	-0.354 (inactive)	-1.28 (inactive)	-0.951 (inactive)	2.66	0.149 (inactive)	-0.716 (inactive)	-0.877
[N-]=[N+]=NCc1ccccc1C[C@@]1(C(=O)NCC(O)CO)N=C(c2ccc(OCCCO)cc2)O[C@@H]1c1ccccc1 (stereo not given in full)	0.423	-4.03 (inactive)	0.141 (inactive)	1.8 (inactive)	0.617 (inactive)	-0.0302	0.0377	0.237	1.14	-0.982	0.0346 (inactive)	0.237	25.3 (active)	16.3 (active)	-1.11 (inactive)	2.07 (inactive)	-0.11	0.0842 (inactive)	1.28 (inactive)	2.5
O=C1C2C=CC(C(O)c3cc(C(F)(F)F)cc(C(F)(F)F)c3)N(Nc3ccccc3)C2C(=O)N1c1ccccc1 (stereo not given)	0.0943	-1.01 (inactive)	-1.35 (inactive)	-0.326 (inactive)	0.501 (inactive)	-0.374	-0.0136	0.702	1.18	-0.857	-0.355 (inactive)	0.345	4.95 (inactive)	2.77 (inactive)	-2.01 (inactive)	2.64 (inactive)	-0.62	0.376 (inactive)	-4.65 (inactive)	-1.33
C=CC[C@@]1(C(=O)N2CCCCC2)N=C(c2ccc(OCCCO)cc2)O[C@@H]1c1ccccc1N=[N+]=[N-]	0.288	-4.35 (inactive)	-0.588 (inactive)	4.01 (inactive)	-1.53 (inactive)	1.18	0.0391	-0.151	1.03	-0.0797	0.432 (inactive)	0.407	31.2 (active)	27.2 (active)	1.27 (inactive)	6.5 (inactive)	0.995	-1.67 (inactive)	0.378 (inactive)	-1.88
COC(=O)[C@@]1(Cc2ccc(F)cc2)[C@H]2c3cc(C(=O)N(C)C)n(Cc4cc(C)n(C)n4)c3C[C@H]2CN1C(=O)c1ccccc1	0.692	-0.617 (inactive)	-0.0119 (inactive)	0.779 (inactive)	0.455 (inactive)	0.678	0.302	0.149	0.0322	0.303	-1.48 (inactive)	0.0576	0.797 (inactive)	0.364 (inactive)	0.0419 (inactive)	0.495 (inactive)	-0.438	0.743 (inactive)	-0.354 (inactive)	-0.329
